# The supplement of paper PMC6555819
# What was measured:
# Test in all cases: PBM binding z-score (relative to random genomic background probes); higher = stronger binding; sequences stand for … in GC…GCGATTGACAGCGTAGAATGAAGG
# [1] = tested on: RARb homodimer (NR concentration 270 nM)
# Procedure, shortened: (§1)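 Scanned fluorescence from custom Agilent 4×180K protein-binding microarrays was regression-normalized. Binding z-scores use random background probes as reference. Ligand-free nuclear receptor dimers were incubated on the arrays for 1 h and detected with antibodies against each partner (one per run).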
# [2] = tested on: RARg:RXRa (NR concentration 270 nM, RXRa partner concentration 90 nM)
# Procedure, shortened: as §1
# [3] = tested on: RARg homodimer (NR concentration 270 nM)
# Procedure, shortened: as §1
# [4] = tested on: RXRa DBDmut IVT, anti-RXR (DBD mutation: RXRa K156A/R161A, NR concentration 90 nM)
# Procedure, shortened: as §1
# [5] = tested on: RXRa homodimer (NR concentration 180 nM)
# Procedure, shortened: as §1
# [6] = tested on: THRa:RXRa (NR concentration 90 nM, RXRa partner concentration 90 nM)
# Procedure, shortened: as §1
# [7] = tested on: THRa homodimer (NR concentration 90 nM)
# Procedure, shortened: as §1
# [8] = tested on: VDR:RXRa (NR concentration 270 nM, RXRa partner concentration 90 nM)
# Procedure, shortened: as §1
# [9] = tested on: VDR homodimer (NR concentration 270 nM)
# Procedure, shortened: as §1
Sequence,PBM binding z-score [1],PBM binding z-score [2],PBM binding z-score [3],PBM binding z-score [4],PBM binding z-score [5],PBM binding z-score [6],PBM binding z-score [7],PBM binding z-score [8],PBM binding z-score [9]
TGTATTAGTTGATTAGGGCAACCGAAACAGCGGA,0.715,0.692,0.807,-0.317,-0.0234,0.551,0.64,0.00753,0.784
TAGCCTAGGTCATTGGGTCAGTATAGTACGCATC,4.17,5.16,5.23,1.87,3.63,3.25,1.84,4.26,2.21
GCTTGTTGATCAAGGTTAAGAAAGACTAAGCTAA,0.2,0.237,0.0786,0.0866,0.387,1.23,-0.213,0.122,-0.369
TCATATAGGTAAACATGTGAAAGTCCGTAAGTTA,0.34,0.489,0.354,1.66,1.06,0.435,0.267,1.1,0.405
AGAATGAGGTTATACGTAGATCGGGGAAGAAAGT,0.901,1.6,0.926,2.14,2.27,2.12,0.732,1.43,0.909
CCGACTGGGGCATAAGGTTACGATAAGCCAGCCC,1.67,1.92,1.18,-0.47,1.45,1.98,0.985,0.321,-0.0834
TCTAGCAGGCCTGAGGGTCACTCAAGAGGTACGG,2.52,2.29,1.53,0.198,2.59,1.75,-0.278,1.9,0.36
GGAACGAAGGCAAAGTTGATAGCATCTGTCGACG,-0.905,-0.275,-0.151,-0.157,-0.084,-0.716,-1.21,-0.832,-1.02
GCTTGTAGATCAAGGTTAAGGAAGACTAAGCTAA,0.296,0.309,0.222,-0.171,0.702,1.25,-0.259,0.00298,-0.459
CCTATTAGTTGACCATAAGGTCAACCGAAGCTCG,4.8,4.83,4.07,1.77,4.39,4.27,5.15,3.95,3.25
GCGACTGGGGCAAAGCAGGTTACCTTAAGGTTGG,0.957,0.509,0.229,-0.0758,0.238,3.21,1.82,0.0193,-0.116
CTCGAACGGTCGGTTGAGGTGAGTATACGGATAA,0.411,0.215,0.464,-0.356,-0.11,3.27,0.822,-0.265,-0.341
TCTGCTAGGTCAACGATGGTCAGCCAATCTGCTA,3.23,4.3,5.2,1.06,2.55,3.16,0.561,1.66,-0.316
ATCGAAAGGTCGAAGGTGGGTATACCCACCCGAA,2.02,3.9,3.4,0.146,4.23,1.81,-0.334,2.54,0.567
AGAATGAGGTAATTAAGATCAGGGAATTGCGGTC,-0.177,0.105,0.0569,-0.166,0.198,1.34,0.328,0.215,-0.255
TCTGCTAGGTCAGTTGGTGAGCTAACGAGCTGCC,1.93,2.27,3.76,0.367,0.541,1.04,-0.41,-0.377,-0.739
GCTAGCAGGCCATTTGGCTCACTCAATGACGGGC,-1.05,-0.42,-0.0728,0.0311,-0.355,-1.69,-1.04,-0.942,-0.733
CTCGAAAGGTCGTGCTCAGGTGAGTCTACCAAAC,2.6,5.27,3.98,2.42,4.89,4.01,0.948,3.35,1.03
CGTCCAAGGTCAAAGGTCAGTGTAGAGATGACGG,5.37,8.64,8.04,3.99,10.1,4.77,2.77,6.6,3.86
TCTCGGAGGACACGAAGGTCAGGGCTTTCCAGAG,4.09,3.4,3.91,0.802,2.43,3.13,1.27,2.24,1.16
TTACTAAGGTGAAGGTCGTTGATCCCTCTGTAGA,1.96,1.85,1.21,0.794,2.31,3.16,1.98,1.73,1.11
GCGTATAGGTAATACAAGGTGAAAGTCCGATTGT,0.95,0.423,0.499,0.141,0.647,4.35,1.03,0.306,0.00145
TCTAGTTGGTCACGGAGGTCAAACACGACGGGTA,4.53,5.24,5.02,1.28,5.47,3.78,2.02,6.21,3.62
CATAGCAGGCCAATCTGGGTCACTCAAGGCTTGA,1.85,1.44,1.57,-0.0976,1.09,3.69,0.366,0.95,-0.0851
TCTAGCAAGCCAGAGGGTCACTCAAGAGGTACGG,2.11,1.94,1.39,-0.198,2.18,1.43,-0.484,1.32,0.431
GGAACGAGGGCATTCGACTTGATAGCATGGCGAT,0.502,1.11,1.52,3.17,0.731,0.81,-0.453,1.35,2.32
